Source: PubChem (National Center for Advancing Translational Sciences (NCATS))
Sampled rows, rich in hits. Any-hit rate of the full collection: about 7.3%.
KinaseGlo FLuc: Kinase-Glo luciferase inhibition (counter-screen); Potency, µM (series often up to 38.3 µM), most hits filed as inhibitors; actives 0.28% (n = 200,000); Q27757; Kinase-Glo luciferase, ATP luminescence, 8 min; AID 1379; note: nearly all actives have a fitted effect of over 60% in size
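Substrate mix (final 50 mM imidazole pH 7.2, 50 mM KCl, 7 mM MgCl2, 10 uM ATP, 0.01% Tween 20, 0.05% BSA) plus pin-tool compound, then Kinase-Glo detection mix; 8 min ambient, luminescence read.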
Rab9 prom act: Rab9 promoter activation. Huh7 Rab9 promoter-luciferase reporter, luminescence, 24 h. Potency, µM (doses to about 9.22 µM), actives largely listed as activators. actives 2.8% (n = 320,000); note: nearly all actives have a fitted effect of over 60% in size
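Luciferase signal after 10 min detection reagent at ambient indicates Rab9 promoter upregulation; stably transfected Huh7 cells were treated 24 h with compound in DMSO at 37 °C, 5% CO2.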
ELG1 genotox: genotoxicity induction in ELG1-luciferase HEK293T cells | HEK293T ELG1-luciferase reporter, luminescence, 16 h | Potency, µM (titrated, usually from 46 µM), most hits filed as activators | actives 1.3% (n = 330,000); note: nearly all actives have a fitted effect of over 60% in size
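Cells (2,000/well) expressing the ELG1-luciferase fusion are dosed by pin tool and kept 16 hr at 37 °C, 5% CO2. Signal comes from ONE-Glo luciferase reagent after 30 min at room temperature.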
SMN2 splice up: enhancers of SMN2 splice variant expression; HEK293 SMN2-luciferase splicing reporter, luminescence, 30-36 h; Potency, µM (series often up to 46.1 µM), most hits filed as activators; actives 2.8% (n = 210,000); note: nearly all actives have a fitted effect of over 55% in size
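HEK293 cells carry an SMN2 minigene-luciferase reporter in which exon 7 inclusion puts luciferase in frame. Cells were seeded at 2000 cells/well, attached for 10-12 hours, then exposed to compounds for 30-36 hours at 37C before ONE-Glo luminescence.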
FLuc modulator: inhibits or activates purified firefly luciferase, miR-21 counter-screen; P08659; purified FLuc, Km substrates, luminescence inhibition; Potency, µM (titrated, usually from 57.5 µM), hits mostly inhibitors; actives 6.9% (n = 360,000); note: nearly all actives have a fitted effect of over 55% in size
Target sequence (P08659 whole entry, looked up): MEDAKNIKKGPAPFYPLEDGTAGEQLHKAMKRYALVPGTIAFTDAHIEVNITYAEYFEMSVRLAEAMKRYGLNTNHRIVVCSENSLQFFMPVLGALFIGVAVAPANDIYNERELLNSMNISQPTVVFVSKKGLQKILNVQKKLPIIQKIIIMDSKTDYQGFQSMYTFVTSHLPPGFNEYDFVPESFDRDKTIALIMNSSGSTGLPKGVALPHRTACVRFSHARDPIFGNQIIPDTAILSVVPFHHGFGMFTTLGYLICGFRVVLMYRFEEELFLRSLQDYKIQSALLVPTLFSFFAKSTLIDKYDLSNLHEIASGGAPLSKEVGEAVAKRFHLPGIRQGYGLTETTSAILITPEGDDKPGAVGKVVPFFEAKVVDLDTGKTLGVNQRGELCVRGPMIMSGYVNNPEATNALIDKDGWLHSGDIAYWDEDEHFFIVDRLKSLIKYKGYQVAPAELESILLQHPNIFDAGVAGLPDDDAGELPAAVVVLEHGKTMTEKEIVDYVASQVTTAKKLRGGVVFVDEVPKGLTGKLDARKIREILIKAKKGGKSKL
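Biochemical qHTS of compounds, final roughly 60 µM downward over six points, against 10 nM purified firefly luciferase using Km concentrations of substrates (10 uM D-luciferin, 10 uM ATP) in Tris acetate pH 7.5 buffer; luminescence output.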
NPC1 prom act: NPC1 promoter activation | Huh7 NPC1 promoter luciferase reporter, 24 h | Potency, µM (titrated, usually from 9.22 µM), usual class: activators | actives 2.4% (n = 320,000) | AID 485313; note: nearly all actives have a fitted effect of over 60% in size
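In 1536-well qHTS, Huh7 cells harboring an NPC1 promoter–luciferase construct received compound for 24 h; activation was quantified by luminescence following luciferase reagent addition.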
Hits are given with their value; n = inactive; u = inconclusive; x = no result shown; [ ] = remark or other dose. Calls come from the whole dose curve; as a rule, active = well fitted curve in the direction sought with a large enough effect; inconclusive = small, poorly fitted or top-dose-only effect, or another doubt; inactive = no such curve, though single readings can be large; an effect the other way counts as inactive or inconclusive.

SMILES	KinaseGlo FLuc	Rab9 prom act	ELG1 genotox	SMN2 splice up	FLuc modulator	NPC1 prom act
N/C(=N\OC(=O)c1ccc(Cl)c(Cl)c1)c1ccccn1	n	4.5µM	u	14µM	0.76µM	3.2µM
O=C1c2ccccc2NC(c2cccc([N+](=O)[O-])c2)N1CCc1ccccc1 (stereo unspecified)	x	u	n	x	19µM	u
O=c1cc(O)c(-c2ccc(Cl)cc2)c(Cl)[nH]1	x	n	n	x	n	n
CNc1nnc(-c2ccc(N(C)C)cc2)s1	n	0.447µM	u	2.82µM	2.13µM	0.562µM
Cc1ccsc1C(=O)OCC(=O)NCCC1=CCCCC1	n	n	u	n	12µM	n
COc1ccc(NC2=C(NC(C)=O)C(=O)c3ccccc3C2=O)cc1	x	n	n	x	n	n
CCOC(=O)CC(=O)CSc1nc2c(c(C)c1C#N)CCC2	n	n	n	n	10.7µM	n
Cc1ccc(Cl)cc1N1CCN(S(=O)(=O)c2ccc3c(c2)C(C(C)C)C(=O)N3)CC1 (stereo unspecified)	x	x	x	x	n	x
O=C(NCc1cccnc1)C1CCCN(S(=O)(=O)c2ccccc2)C1 (stereo unspecified)	n	n	n	n	n	n
COc1ccc(C(=O)Cn2cnc3ccccc3c2=O)cc1	x	3.16µM	u	x	13.5µM	u
COC(=O)c1cc(Cl)ccc1NC(=O)CSc1ncc(S(=O)(=O)c2ccc(Br)cc2)c(=O)[nH]1	x	x	x	n	11µM	x
Cc1ccc(S(=O)CCNC(=O)Cc2ccc(Cl)cc2)cc1 (stereo unspecified)	n	n	n	n	n	n
CSc1cccc(NC(=O)c2ccc3c(c2)CCCN3S(C)(=O)=O)c1	x	x	x	n	12µM	x
COc1ccccc1CNc1ccc(N2CCCCC2)cc1	n	n	u	n	15µM	n
COc1ccc(-c2nc3ccccc3o2)cc1NC(=O)c1cc(Br)ccc1OC	x	x	x	n	n	x
Cc1c(C(=S)Nc2ccccc2)cnn1-c1ccccc1	n	u	n	n	15µM	u
Cc1ccc(Nc2c(-c3ccncc3)nc3ccc(C)cn23)cc1	x	x	x	n	n	x
Cc1onc(-c2ccccc2Cl)c1-c1nc(-c2ccccn2)no1	n	n	n	n	n	n
Cc1ccc(CNC(=O)c2ccc(Cn3c(SCc4ccc(F)cc4)nc4cccnc43)cc2)o1	x	x	x	n	3.8µM	x
COc1ccc(/C=N/NC(=O)CCn2nc(C)cc2C)cc1	x	n	n	x	n	n
COc1cc(/C=C/c2ccc3cccc([N+](=O)[O-])c3n2)ccc1OCC(=O)O	n	n	n	n	1.9µM	n
CCN(CC)S(=O)(=O)c1ccc(Nc2ccc(-c3ccc4c(c3)OCCO4)nn2)cc1	n	n	n	n	11µM	n
Cc1ccc(C2C(C#N)=C(N)Oc3c2sc2ccccc32)o1 (stereo unspecified)	n	n	u	n	13µM	n
COC(=O)CNC(=O)c1ccc(=O)oc1	n	n	n	u	n	n
CCOc1cc(NC(=S)NCC2CCCO2)c(OCC)cc1NC(=O)c1ccc(F)cc1 (stereo unspecified)	n	n	n	x	26.9µM	n
SMILES	KinaseGlo FLuc	Rab9 prom act	ELG1 genotox	SMN2 splice up	FLuc modulator	NPC1 prom act
CCc1nnc(NS(=O)(=O)c2ccc(N/C=C\C(=O)c3cccc(OC)c3)cc2)s1	n	n	n	n	16.9µM	n
CC(=O)c1sc2nc(-c3ccco3)ccc2c1N	x	u	20.6µM	x	3.79µM	u
Cc1ccc(NC(=O)c2nc3nccc(C)n3n2)cc1S(=O)(=O)N1CCCCC1	x	x	n	x	x	x
CCCc1nc([N+](=O)[O-])c(S(=O)(=O)c2ccccc2)n1CC(C)C	n	n	u	n	n	n
CC(C)c1ccc(C2NC(=O)NC3=C2CCc2ccccc23)cc1 (stereo unspecified)	n	n	n	n	n	n
COc1cccc(NC(=O)Nc2cccc(C)n2)c1	x	u	n	x	5.36µM	2.24µM
Cc1nn(-c2ccccc2)cc1C(=S)Nc1ccccc1	n	u	n	n	12µM	u
CC(=O)CSc1ccc(-c2nc3ccccc3[nH]2)cn1	x	0.71µM	u	x	4.3µM	0.56µM
CCOc1ccc(CNC(=O)c2cc3oc4ccccc4c3n2C)cc1	n	n	n	25µM	n	n
O=C(CSc1ccc2ccccc2n1)c1ccc2c(c1)OCO2	n	n	20.6µM	n	u	n
Cc1ccccc1-c1nnc(-c2ccccc2)o1	u	3.2µM	9.2µM	13µM	6.7µM	u
Cc1ccccc1S(=O)(=O)Cc1ccc(C(=O)NCCN(Cc2ccccc2)C(C)C)o1	x	n	n	x	n	n
CCCOc1ccc(CC2C(=O)Nc3ccc(Br)cc32)cc1 (stereo unspecified)	x	x	x	x	n	x
Cc1ccc(-c2nnc(SCC(=O)N3CCCC3)o2)cc1	n	u	u	14µM	24µM	u
CCOc1cc(C2Nc3cccc4cccc(c34)N2)ccc1O	n	n	n	n	13µM	n
COc1ccc(C(=O)NOCc2ccccc2)cc1	x	u	u	x	1.9µM	u
CC(=O)c1ccc(S(=O)(=O)Nc2cccc(-c3ccc4nncn4n3)c2)cc1	n	n	n	n	n	n
COc1ccc(NC(=O)CSc2cn(CCNC(=O)c3ccc(OC)cc3)c3ccccc23)cc1	x	x	x	n	u	x
Cn1c(-c2ccc(Cl)nc2)nc2ccccc21	x	n[1.84 µM]	n	x	u	n
COc1cc(/C=N/Nc2ccc(C(=O)O)cc2)ccc1O	n	u	u	u	1.9µM	u
COc1cccc2cc(-c3nc4ccc(C)cc4[nH]3)c(=O)oc12	x	x	x	x	0.536µM	x
COc1ccc(NC(=O)c2cc(-c3ccccc3Cl)on2)cc1OC	x	n	n	x	7.6µM	n
COc1ccc(COC(=O)N/C=C/c2ccco2)cc1	n	n	n	n	u	n
COc1cccc(NC(=O)CSc2ncnc3c2oc2ccccc23)c1	n	n	n	n	n	n
CN(c1ccc(OCC(=O)N2CCCC2)cc1)S(=O)(=O)c1ccc(Cl)cc1	x	n	n	x	n	n
CC(C)(C)CC(=O)Nc1nnc(CCc2ccccc2)s1	x	3.16µM	u	x	u	3.16µM
CCCCNC(=O)Nc1ccccn1	n	n	n	5µM	n	n
Cc1ccccc1C(=O)Nc1ccc2nc3n(c(=O)c2c1)CCCC3	x	n	n	x	u	n
CCOC(=O)c1c(S(=O)(=O)NCCc2cccs2)c(C)n(C)c1C	x	n	n	x	n	n
CC(=O)c1ccc(N2CCN(C(=O)c3cc4cc5cc(C)ccc5nc4s3)CC2)cc1	x	x	x	x	n	x
